According to a collection of fitness landscapes (doi:10.1016/j.celrep.2020.107928):
Over roughly 81,000 sequences, “one-hybrid fitness for binding parS DNA” has its median near -0.17; the highest 2% begin near 0.51. Many of the other results were omitted from the sample, so the highest values are more common in it than they were.

B1: Caulobacter ParB omega fusion; a variant is named by its letters at X, in order, B8GW30 (parent)
chain: MESVVVGEPGMSEGRRGLGRGLSALLGEVDAAPAQAPGEQLGGSREAPIEILQRNPDQPRRTFREEDLEDLSNSIREKGVLQPILVRPSPDTAGEYQIVAGERAWRAAQRAGLKTVPIMVRELDDLAVLEIGIIENVQRADLNVLEEALSYKVLMEKFERTQENIAQTIGKSXSHVANXMRLLXLPDEVQSYLVSGELTAXHARAIAAAADPVALAKQIIEGGLSVRETEALARKAPNLSAGKSKGGRPPRVKDTDTQALESDLSSVLGLDVSIDHRGSTGTLTITYATLEQLDDLCNRLTRGI

Variants of: B1
Assay: one-hybrid fitness for binding parS DNA (scaled: cognate 1, non-cognate 0); higher = stronger binding
Conditions: with parS DNA site
How it was run: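 Selection: bacterial one-hybrid in E. coli USO, HIS3 reporter with the site 19 bp from the promoter, 48 hours at 37°C on M9-minus-histidine plus 0.1 mM IPTG and 5 mM 3-AT. Libraries were Caulobacter ParB with four randomised specificity codons, sequenced on Illumina before and after selection. Fitness is the rescaled log change in variant-to-wild-type read ratio, anchored to the cognate and non-cognate sites.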

Row | Variant | one-hybrid fitness for binding parS DNA
1 | RWVN | ≤ 0.2
2 | RWKH | 0.228
3 | RWKY | 0.565
4 | RWVP | ≤ 0.2
5 | RWKP | ≤ 0.2
6 | RWVY | ≤ 0.2
7 | RWYY | 0.248
8 | RWKS | 0.961
9 | RWVS | 0.616
10 | YYVT | ≤ 0.2
11 | MVNS | ≤ 0.2
12 | FTLM | ≤ 0.2
13 | AFVL | ≤ 0.2
14 | RKKF | 0.238
15 | RKVT | 0.795
16 | RKVD | ≤ 0.2
17 | RKKM | 0.231
18 | RKVR | ≤ 0.2
19 | RKKT | 0.604
20 | RPEH | ≤ 0.2
21 | KRWH | ≤ 0.2
22 | QVGR | ≤ 0.2
23 | CDRV | ≤ 0.2
24 | YIYL | ≤ 0.2
25 | MNCF | ≤ 0.2

Row | Variant | one-hybrid fitness for binding parS DNA
26 | ICRD | ≤ 0.2
27 | RPQS | ≤ 0.2
28 | RTQS | 0.951
29 | RAQN | 0.436
30 | RTQH | 0.332
31 | RIQH | ≤ 0.2
32 | RIQS | 0.99
33 | RAQD | ≤ 0.2
34 | RAQS | 0.998
35 | RCQS | 0.986
36 | RTQD | 0.202
37 | RDQS | ≤ 0.2
38 | RIQD | ≤ 0.2
39 | CQTC | ≤ 0.2
40 | RWDL | ≤ 0.2
41 | WRAH | ≤ 0.2
42 | AEGK | ≤ 0.2
43 | AIFS | ≤ 0.2
44 | DPKT | ≤ 0.2
45 | RSQS | 0.984
46 | RHQS | 0.927
47 | RHQH | ≤ 0.2
48 | RSQD | ≤ 0.2
49 | RSQN | 0.427
50 | RMQS | 1.02

Row | Variant | one-hybrid fitness for binding parS DNA
51 | RFQH | ≤ 0.2
52 | RMQH | 0.313
53 | RFQN | 0.457
54 | RFQS | 1
55 | RHQN | 0.382
56 | RMQN | 0.501
57 | GAHD | ≤ 0.2
58 | TLCR | ≤ 0.2
59 | MEVG | ≤ 0.2
60 | LAGY | ≤ 0.2
61 | QVDH | ≤ 0.2
62 | IRKY | ≤ 0.2
63 | FNNR | ≤ 0.2
64 | TAFI | ≤ 0.2
65 | QSRA | ≤ 0.2
66 | TERS | ≤ 0.2
67 | APMD | ≤ 0.2
68 | RKQD | ≤ 0.2
69 | RKQS | 0.793
70 | RLQP | 0.206
71 | RKQN | 0.3
72 | RLQS | 1
73 | RLQH | 0.324
74 | ERKR | ≤ 0.2
75 | LEPN | ≤ 0.2

Row | Variant | one-hybrid fitness for binding parS DNA
76 | CCRD | ≤ 0.2
77 | QNCR | ≤ 0.2
78 | RQVQ | ≤ 0.2
79 | RQKN | 0.433
80 | RQVK | ≤ 0.2
81 | RQKG | 0.939
82 | RQVG | 0.88
83 | RQKH | 0.269
84 | WNHS | ≤ 0.2
85 | KAIM | ≤ 0.2
86 | IGNS | ≤ 0.2
87 | NFGS | ≤ 0.2
88 | GEDR | ≤ 0.2
89 | QFAT | ≤ 0.2
90 | GTTA | ≤ 0.2
91 | ATEM | ≤ 0.2
92 | RTYM | 0.341
93 | RTRM | 0.517
94 | RTKM | 0.594
95 | RTDM | 0.289
96 | RSKM | 0.378
97 | RTVM | 0.315
98 | TLKA | ≤ 0.2
99 | TQQG | ≤ 0.2
